Screening results: PubChem BioAssay, National Center for Advancing Translational Sciences (NCATS)
Sampled rows, rich in hits. Any-hit rate of the full collection: about 7.5%.
ELG1 genotoxic: qHTS screen for small molecules that induce genotoxicity in human embryonic kidney (HEK293T) cells expressing luciferase-tagged ELG1. HEK293T ELG1-luciferase reporter, luminescence, 16 h. Potency, µM (doses to about 46 µM), for inactives: at the top dose activity change, positive = activation, actives largely listed as activators. actives 1.3% (n = 330,000). AID 504466, 2011; also: % of control where 0% means no effect; nearly all actives have a fitted effect of over 60% in size
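Quantitative HTS format in 1536-well plates. HEK293T ELG1-luciferase reporter cells receive test compound and are incubated 16 hr at 37 °C, 5% CO2; ONE-Glo added, 30 min room temperature, then luminescence read.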
FLuc counter: qHTS profiling assay for firefly luciferase inhibitor/activator using purifed enzyme and Km concentrations of substrates (counterscreen for miR-21 project). Luciferin 4-monooxygenase (Photinus pyralis), P08659. purified FLuc, Km substrates, luminescence inhibition. Potency, µM (titrated, usually from 57.5 µM), inactives show top-dose activity change, negative = inhibition, most hits filed as inhibitors. actives 6.9% (n = 360,000). AID 588342, 2011;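 also: plate controls were vehicle for no effect and reference inhibitor for full effect; nearly all actives have a fitted effect of over 55% in size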
Target sequence (P08659 whole entry, looked up): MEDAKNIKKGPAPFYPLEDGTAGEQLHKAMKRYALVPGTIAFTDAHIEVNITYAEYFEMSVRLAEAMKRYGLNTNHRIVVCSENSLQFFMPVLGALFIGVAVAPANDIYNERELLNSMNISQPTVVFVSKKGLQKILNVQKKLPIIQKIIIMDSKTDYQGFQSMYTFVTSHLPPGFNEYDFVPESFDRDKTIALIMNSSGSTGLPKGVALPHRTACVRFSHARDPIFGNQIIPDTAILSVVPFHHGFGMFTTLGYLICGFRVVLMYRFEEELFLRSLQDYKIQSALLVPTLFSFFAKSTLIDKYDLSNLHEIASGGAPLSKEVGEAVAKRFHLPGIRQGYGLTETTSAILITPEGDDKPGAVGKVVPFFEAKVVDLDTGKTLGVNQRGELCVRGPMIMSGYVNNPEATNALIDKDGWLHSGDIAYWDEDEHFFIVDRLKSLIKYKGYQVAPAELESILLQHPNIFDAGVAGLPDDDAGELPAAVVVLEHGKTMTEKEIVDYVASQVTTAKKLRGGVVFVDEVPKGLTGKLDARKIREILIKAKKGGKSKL
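Purified P. pyralis luciferase (10nM final) with 10uM D-luciferin and 10uM ATP (Km levels) in 50mM Tris acetate pH 7.5, 10mM Mg acetate, 0.01% Tween-20, 0.05% BSA; qHTS 6-point titration, ~60 µM downward; luminescence read.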
Rab9 promoter act: qHTS Assay for Rab9 Promoter Activators. Huh7 Rab9 promoter-luciferase reporter, luminescence, 24 h. Potency, µM (titrated, usually from 9.22 µM), for the others: at the highest dose activation, negative = inhibition, usual class: activators. actives 2.8% (n = 320,000); also: % of control where 0% means no effect; nearly all actives have a fitted effect of over 60% in size
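Stable Rab9-luc Huh7, 1500 cells/well, 2 h settle; cmpd in DMSO, 24 h, 37 °C/5% CO2; luciferase reagent 10 min RT; luminescence.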
SMN2 splice enh: qHTS Assay for Enhancers of SMN2 Splice Variant Expression; Potency, µM (top dose mostly 46.1 µM), inactives show at the top dose activity change, positive = activation, usual class: activators; actives 2.8% (n = 210,000); HEK293 SMN2-luciferase splicing reporter, luminescence, 30-36 h; also: % of control where 0% means no effect; nearly all actives have a fitted effect of over 55% in size
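HEK293 cells carry an SMN2 […]–luciferase reporter in which exon 7 inclusion puts luciferase in frame. Cells were plated 10-12 h before compound addition, then incubated 30-36 h at 37C. ONE-Glo luminescence was read; sodium butyrate at 4.5 mM final served as control.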
NPC1 prom act: qHTS Assay for NPC1 Promoter Activators; Potency, µM (titrated, usually from 9.22 µM), without a hit: at the top dose activation, actives largely listed as activators; actives 2.4% (n = 320,000); Huh7 NPC1 promoter luciferase reporter, 24 h; AID 485313, 2010; also: % of control where 0% means no effect; nearly all actives have a fitted effect of over 60% in size
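Luminescence from an NPC1 promoter-driven luciferase reporter in stably transfected Huh7 cells was measured after 24 h compound treatment at 37 °C, followed by 10 min ambient incubation with luciferase detection reagent.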
Numbers without * were called inactive; u = inconclusive; x = not tested or not shown; [ ] = dose if it differs, or a comment. Calls follow the shape of the dose curve; as a rule, active = well fitted curve in the direction sought with a large enough effect; inconclusive = small, poorly fitted or top-dose-only effect, or another doubt; inactive = no such curve, though single readings can be large; an effect the other way counts as inactive or inconclusive. Potency is read from the fitted curve at half-maximal effect.

SMILES	ELG1 genotoxic	FLuc counter	Rab9 promoter act	SMN2 splice enh	NPC1 prom act
CCN(Cc1ccccc1)c1ncnc2c1cnn2-c1ccc(F)cc1	x	7.6µM*	x	x	x
CCOc1ccc(-c2cc(CCCC(=O)NCCC(C)C)no2)cc1	4%	6µM*	25%	-12%	17%
O=C(CCN1CCc2ccccc2C1)c1ccc2c(c1)OCCO2	-1%	u	2%	-5%	12%
COC(=O)c1ccccc1NC(=O)c1cccc(COc2ccccc2Cl)c1	u	17µM*	0.45µM*	11µM*	u
Cc1ccnc(SCc2cn3c(C)cc(C)nc3n2)n1	6%	0%	-2%	23%	-2%
O=C(/C=C/c1ccc([N+](=O)[O-])cc1)NC1CC2CCC1C2 (configuration not stated)	9%	u	13%	15%	-1%
COc1ccc(CNC(=O)C2CCN(C(=O)Cc3ccccc3)CC2)cc1	0%	-1%	0%	x	3%
COc1ccccc1C1=NOC(Cn2c(NCCOCCO)nc3c2c(=O)n(C)c(=O)n3C)C1 (configuration not stated)	-5%	-3%	-2%	x	3%
CCc1ccc(NC(=O)N(C2CCCCC2)C(C)c2cccnc2)cc1 (configuration not stated)	21%	-16%	-1%	-21%	-1%
COc1cc(/C=N/Nc2nncn2/N=C/c2ccc(O)c(OC)c2)ccc1O	-7%	0.38µM*	u	25µM*	u
O=C(Nc1nc2ccccc2s1)C1CCCO1 (configuration not stated)	5.8µM*	15µM*	u	13µM*	1.1µM*
N/C(=N\OC(=O)c1cccc([N+](=O)[O-])c1)c1cccnc1	9%	u	4%	-3%	-2%
Cc1cccc(-c2nnc(NC(=O)c3ccco3)s2)c1	21µM*	11µM*	3.2µM*	x	2.8µM*
N/C(=N\OC(=O)/C=C/c1ccccc1)c1cccnc1	u	12µM*	11%	2%	0%
O=C(Nc1ccccc1)Nc1ccc(Br)cc1F	14%	u	u	13µM*	u
Cc1cc(/C=N/NC(=O)c2ccccn2)c(C)n1-c1cccc([N+](=O)[O-])c1	8%	u	27%	-5%	5%
CCOc1nc(-c2ccccc2)ccc1-c1noc(-c2ccco2)n1	9%	-1%	-10%	-7%	-9%
O=C(Cn1nnc(-c2ccccc2)n1)c1ccccc1	10%	u	11%	-14%	11%
CC(C)=CCC1=C(O)c2ccccc2C(=O)C1=O	x	x	x	4µM*	x
CCCc1ccc(S(=O)(=O)N2CCN(C(C)C(=O)NCc3ccc(OC)cc3)CC2)cc1 (configuration not stated)	-6%	-2%	-3%	x	3%
Nc1ccc2nc(Cc3ccccc3)[nH]c2c1	2%	u	2%	x	0%
CCOC(=O)c1nn(-c2ccccc2)c2nnc(Cc3ccccc3)c(=O)n12	-1%	0%	-4%	3%	1%
O=C(/C=C/c1cn(-c2ccccc2)nc1-c1ccccc1)Nc1ccc(C(=O)O)cc1	4%	0.85µM*	u	x	24%
CC(=O)c1c(C)[nH]c(C(=O)OCC(=O)N2CCc3ccccc3C2)c1C	-3%	-16%	0%	x	-5%
CC(C)(C)NC(=O)Nc1ccc(Br)cc1	u	15µM*	2.5µM*	x	u
SMILES	ELG1 genotoxic	FLuc counter	Rab9 promoter act	SMN2 splice enh	NPC1 prom act
COc1ccc(NC(=O)CSc2nnc(NC(=O)c3ccccc3C(=O)O)s2)cc1	-2%	27µM*	-5%	x	-1%
CN(CC(=O)Nc1ccccc1Br)C(=O)CCC1CCCC1	u	19µM*	u	x	u
COc1cccc(-c2cc(C(=O)N3CCCc4ccccc43)no2)c1	7%	12µM*	2%	u	28%
O=C(c1cc(-c2ccccc2O)on1)N1CCOCC1	13µM*	12µM*	u	x	u
CCOc1ccc(NC(=S)NC(=O)c2ccco2)cc1	16%	11µM*	1.4µM*	x	2µM*
O=C(COC(=O)c1nc(Cl)ccc1Cl)c1ccc(Cl)s1	1%	u	-6%	1%	5%
O=C(Nc1cccc([N+](=O)[O-])c1)c1ccc(-c2ccccc2)cc1	5%	-16%	26%	2%	12%
COc1ccc(CCN(C)C2CCCN(C(=O)Cn3cnnn3)C2)cc1OC (configuration not stated)	5%	-2%	7%	x	-3%
O=C1N=C(N2CCN(c3ccccc3)CC2)S/C1=C/c1cccs1	-5%	u	3%	4%	7%
Cc1ccc(NC(=O)c2ccc(NS(=O)(=O)/C=C/c3ccccc3)cc2)nc1	-10%	u	3%	x	-2%
COC(=O)c1ccc(CNC(=O)c2ccc3c(c2)OCCO3)cc1	13%	u	0%	x	18%
CC(=O)Oc1ccc2c(=O)oc(-c3ccccc3C)nc2c1	0%	19µM*	0%	x	-2%
CSc1ccc(CC(=O)N2CCC(n3nccc3NC(=O)C3CC3)CC2)cc1	u	u	u	x	3.2µM*
Cc1nn(C(C)C(=O)N2CCCCC2)c(=O)c2c1sc1ccccc12 (configuration not stated)	-4%	-4%	9%	-10%	-5%
CC(C)(CNC(=O)c1sc2cc(Cl)ccc2c1Cl)N1CCOCC1	16µM*	u	-4%	x	0%
O=C(Nc1cccc(O)c1)c1cc(-c2ccco2)on1	u	0.95µM*	1%	11%	-2%
CCCCOc1ccc(Cn2c(=O)sc3ccccc32)cc1	x	-1%	x	-23%	x
O=Cc1ccc(OCCCOc2cccc3cccnc23)cc1	16%	-6%	0%	x	-2%
COc1ccc(N2CCN(CC(=O)Nc3nc4c(s3)CC(C)CC4)CC2)cc1 (configuration not stated)	-25%	-1%	-1%	-16%	-2%
c1ccc(-c2cnc(-c3ccccc3)nc2)cc1	u	0.3µM*	0.35µM*	7.1µM*	0.56µM*
Cc1ccc(/C(N)=N/OC(=O)c2ccco2)cc1	u	2.4µM*	2.5µM*	11µM*	4µM*
O=C1Nc2ccccc2N(O)N1c1cc(-c2ccc(Cl)cc2)[nH]n1	-4%	8.5µM*	-4%	-5%	0%
OCC[C@@H]1C[C@H](O)[C@@H](O)[C@]2(CCc3ccccc3O2)O1	4%	6%	-2%	x	2%
NS(=O)(=O)c1ccc(N/N=C/c2cn(-c3ccccc3)nc2-c2ccccc2)c([N+](=O)[O-])c1	16%	-2%	-48%	-83%	-29%
Cc1cccc(/C(N)=N/OC(=O)c2ccco2)c1	2.3µM*	1.9µM*	u	16µM*	u
O=C(c1cccc(COCC(F)(F)C(F)F)c1)N1CCN(c2ccccc2)CC1	x	2%	x	-9%	x
C/C(=N\OC(=O)c1ccc(F)cc1)c1ccc(F)c(F)c1	0%	1.7µM*	u	x	0%
